Measured values taken from paper PMC7826789 (International Journal of Molecular Sciences, 2021).

test system: ACVR1B

Kinases covered, ACVR1B:
COc1cc(-c2cncc(-c3cnn(C4CCNCC4)c3)c2)cc(OC)c1OC [K05908]
Cc1cccc(-c2cc(Nc3ccncc3)c3ccccc3n2)n1 [GSK223675]
Cc1cccc(-c2nc(Nc3ccncc3)c3ccccc3n2)n1 [GW855857]
